Assay results: PubChem BioAssay (NCI)
This is part of a sample that, as a whole, favours compounds with a hit. Of some 83,000 tested, about 20% had one in any assay.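 Testing used 96-well plates and a 48-hour single-concentration exposure. Example: -40 means 40% of the starting cells died.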 The source made the active and inactive calls.

What follows are compounds tested on HCC-2998 colon (assay: NCI-60 one-dose screen, 48 h (100 = growth as untreated, 0 = no growth, -100 = all killed)). Conditions: 10 µM unless noted.
Description: Growth inhibition of the HCC-2998 human tumor cell line is measured as a screen for anti-cancer activity. Cells are grown in 96 well plates and exposed to the test compound for 48 hours. Compounds are tested at a single concentration, which is 10^-5 M for most compounds. The reported endpoint is percent growth (GI% or GIPRCNT), where numbers from 0 - 100% represent growth inhibition, and numbers from -100% - 0 represent cell death. For example, a value of 40 represents 60% growth inhibition. A value of 0 means no net growth occurred over the course of the experiment. A value of -40 indicates 40% of cells at the beginning of the experiment died by the end of the experiment. A value of -100 means all cells are dead at the end of the experiment.
NCI-60 Human Tumor Cell Lines Screen was performed using the standard one-dose NCI protocol, which is described in more detail at https://dtp.cancer.gov/discovery_development/nci-60/default.htm.
Compounds with GIPRCNT values below 10 were considered active. Activity score was based on GIPRCNT using the following formula: […]
Score is 0 for GIPRCNT values of 100 or above, 50 for GIPRCNT values of 0, and 100 for GIPRCNT values of -100.

Row | Compound | growth
1 | CCN1C(=O)N(CC)C2C1NN=C1SCC(=O)N12 (stereo not given) | 105% (inactive)
2 | Cn1cc(-c2nn3cc(-c4ccccc4)nc3s2)c2ccccc21 | 86% (inactive)
3 | COc1cccc(/C=C/C(=O)c2cc3c(N)c(C(=O)Nc4cccc(Cl)c4C)sc3nc2C)c1 | -79.8% (active)
4 | CN1CCN(CCCOc2ccc3ncnc(Nc4ccc(Oc5cccc(F)c5)c(Cl)c4)c3c2)CC1 | -40% (active)
5 | CCOC(=O)c1c(C)nn(CC(O)c2ccccc2)c1NC(=O)Nc1cccc(F)c1 (stereo not given) | 94.6% (inactive)
6 | COc1ncc2cc1NS(=O)(=O)c1cccc(c1)C(=O)NCC1=CC=C(S1)c1ncnc3c1SC2=C3C | -43.1% (active)
7 | COc1ccc(/C=C/C(=O)c2ccc(Nc3nc(Nc4ccc(F)cc4)nc(Nc4ccc(Cl)cc4)n3)cc2)cc1 | 51.3% (inactive)
8 | C#CCOc1cccc(-c2ncc3cc(NC(=O)CCl)ccc3n2)c1 | -7.49% (active)
9 | O=C(CN1CCN(c2cc3c(cc2F)c(=O)c(C(=O)O)cn3C2CC2)CC1)N/N=C/c1ccncc1 | 110% (inactive)
10 | Cc1cc(N2CCN(C)CC2)nc(NCc2cc(Nc3ccnc4cc(Cl)ccc34)ccc2F)n1 | -12.7% (active)
11 | CCOC(=O)c1cn2ncnc(Oc3ccc(NC(=O)NC4CC4)c(F)c3)c2c1C | 110% (inactive)
12 | O=C1Nc2ccccc2C2c3cccn3-c3ccccc3N12 (stereo not given) | 77.2% (inactive)
13 | C=C(CO)[C@@H]1CC[C@]2(COC3CCCCO3)CC[C@]3(C)[C@H](CC[C@@H]4[C@@]5(C)C=C(C=O)C(=O)C(C)(C)[C@@H]5CC[C@]43C)[C@@H]12 (stereo not given in full) | -87.5% (active)
14 | O=C(N/N=C/c1ccc(O)cc1O)c1ccc(Nc2ccnc(C(F)(F)F)c2)cc1 | 64.7% (inactive)
15 | COc1cccc2c(N=NC(=O)c3ccc(S(N)(=O)=O)cc3)c(O)[nH]c12 | 113% (inactive)
16 | O=C1/C(=C/c2ccccc2[N+](=O)[O-])COc2ccc(O)cc21 | 29% (inactive)
17 | C[N+](C)(C/C=C/c1ccccc1)Cc1ccccc1 | 95.8% (inactive)
18 | c1ccc2cc(Cn3c[n+](Cc4ccc5ccccc5c4)c4ccccc43)ccc2c1 | -53.3% (active)
19 | CCOC(=O)n1cc(-c2nonc2-c2cn(C)c3ccccc23)c2ccccc21 | 60.9% (inactive)
20 | COc1ccc(C2=NN(C(=O)c3cc(OC)c(OC)c(OC)c3)C(c3ccc(N(C)C)cc3)C2)cc1 (stereo not given) | 1.81% (active)

Row | Compound | growth
21 | Cc1[nH]c(C(=O)Nc2cccc(OC3CCNCC3)c2)c(Cl)c1Cl | 2.97% (active)
22 | Cn1cc(-c2csc(-c3cn(C(=O)OC(C)(C)C)c4ccccc34)n2)c2ccnc(Cl)c21 | 83.5% (inactive)
23 | O=C(Cn1nnc2ccccc21)N/N=C/c1ccccc1F | 115% (inactive)
24 | CS(=O)(=O)Cc1cnc(C2OCCO2)s1 | 107% (inactive)
25 | O=C(Nc1cccnc1Nc1ccc(Cl)cc1)c1cn(Cc2ccc(F)cc2)nn1 | 100% (inactive)
26 | COc1ccc(NC(=O)c2cccc(C3CCc4c(cc(OC)c(OC)c4OC)O3)c2)cc1 (stereo not given) | 50.7% (inactive)
27 | CCOC(=O)CSc1nc2sc3c(c2c(=O)n1-c1ccc([N+](=O)[O-])cc1)CCCCC3 | 82% (inactive)
28 | COc1ccc(-c2ccc(=O)oc2C#Cc2cc(OC)c(OC)c(OC)c2)cc1O | 221% (inactive)
29 | COc1ccc(Cc2nnc(Nc3nc4ccccc4s3)s2)cc1 | 103% (inactive)
30 | COc1ccc(Nc2ncc(C(N)=O)c(NCCCNC(=O)C3CCC3)n2)cc1 | 98.5% (inactive)
31 | COC(=O)C1=C(C)NC(C)=C(C(=O)OCC(C)C)C1c1ccccc1[N+](=O)[O-] (stereo not given) | 83.5% (inactive)
32 | COC(=O)c1c2c(c(C)[n+]([O-])c1C)C(=O)C=CC2=O | -61.3% (active)
33 | COc1cc(C2Cc3ncccc3-c3[nH]c(=O)c4cccnc4c32)cc(OC)c1OC (stereo not given) | 25.1% (inactive)
34 | COC1=CC(c2ccc[nH]2)=N/C1=C\c1[nH]c(C)c(CC(=O)OCc2ccccc2)c1C | 13.4% (inactive)
35 | N=C(N)c1ccc(-c2ccc(-c3ccc(Cl)cc3)o2)o1 | -81.1% (active)
36 | C/C(=C(\c1ccc(OCCN2CCCCCC2)cc1)c1ccc(OC(=O)Cc2ccccc2)cc1)c1ccc(Cl)cc1 | 13.6% (inactive)
37 | CS(=O)(=O)Nc1cc(-c2ccc3ncnc(Nc4ccc5c(cnn5Cc5cccnc5)c4)c3c2)cnc1Cl | 65.7% (inactive)
38 | O=C(Nc1nc(C(=O)N2CCN(C(c3ccccc3)c3ccccc3)CC2)cs1)c1ccc(NC2CCCCC2)c([N+](=O)[O-])c1 | 72.7% (inactive)
39 | CCN(CC)c1ccc(/C=C\c2cc(C)c3cc(C)ccc3n2)cc1 | 13.6% (inactive)
40 | COc1ccc(/C=C/C(=O)c2cc3c(N)c(C(=O)Nc4ccc(OC)cc4)sc3nc2C)cc1 | 15.9% (inactive)
